Results reported in PubChem BioAssay (EPA / NIEHS).
Records with an inconclusive call do not appear. Some structures have more than one record in an assay (separate samples or runs), and their calls can disagree. Active and inactive are the calls of the source. How the source made its calls, unless noted: active means hit-call score of the fitted dose curve at least 0.9, where 1 is the maximum; inactive means score below 0.9.

Legend:
[1] = ATG_GAL4_TRANS: Attagene TRANS-FACTORIAL HepG2 Assay for GAL4 (Internal Marker) (AID 2282976; active means hit-call score of the fitted dose curve at least 0.9, where 1 is the maximum); details: HepG2 Attagene TRANS GAL4 internal marker reporter
Method in brief: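 HepG2 cells transiently transfected with multiplexed GAL4-UAS reporter constructs were dosed for 24 h. Reporter mRNA was measured by RT-PCR, 6-FAM primer extension, HpaI digestion and capillary electrophoresis, and gain of signal was fitted relative to DMSO.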

[2] = target: Bile acid receptor (Homo sapiens) (UniProt Q96RI1); assay: ATG_FXR_TRANS: Attagene TRANS-FACTORIAL HepG2 Assay for Farnesoid X Receptor (FXR) (AID 2282979; active means hit-call score of the fitted dose curve at least 0.9, where 1 is the maximum;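 further: hits raise reporter mRNA above DMSO so AC50 marks FXR activation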); details: HepG2 Attagene TRANS FXR-GAL4 reporter transcription
Method in brief: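 HepG2 cells transiently transfected with reporter constructs in which a chimeric FXR-GAL4 protein drives a GAL4-UAS reporter; 24 h compound exposure. Reporter mRNA measured by RT-PCR, FAM labelling, HpaI digestion and capillary electrophoresis; gain-of-signal versus DMSO.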

[3] = target: Oxysterols receptor LXR-beta (Homo sapiens) (UniProt P55055); assay: ATG_LXRb_TRANS: Attagene TRANS-FACTORIAL HepG2 Assay for human Liver X Receptor beta (LXRb) (AID 2282981; active means hit-call score of the fitted dose curve at least 0.9, where 1 is the maximum); details: HepG2 Attagene TRANS GAL4-LXRb reporter, mRNA
Method in brief: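 In this TRANS format, exogenous chimeric NR-Gal4 protein activity, not endogenous factors, drives reporter expression in transfected human HepG2 cells. Exposure lasted 24 h; reporter mRNA was read by fluorescent capillary electrophoresis.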

[4] = target: Hepatocyte nuclear factor 4-alpha (Homo sapiens) (UniProt P41235); assay: ATG_HNF4a_TRANS: Attagene TRANS-FACTORIAL HepG2 Assay for human Hepatocyte Nuclear Factor 4 alpha (HNF4a) (AID 2282982; active means hit-call score of the fitted dose curve at least 0.9, where 1 is the maximum); details: HepG2 HNF4a transactivation reporter, mRNA readout
Method in brief: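 Cells used were human HepG2, transiently carrying GAL4-UAS reporter units read out against exogenous NR-GAL4 chimeras. Reporter transcript levels after 24 h dosing were quantified by fluorescent RT-PCR and capillary electrophoresis.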

[5] = ATG_M_06_TRANS: Attagene TRANS-FACTORIAL HepG2 Assay for M06 Transcription Factor (Internal Marker) (AID 2282983; active means hit-call score of the fitted dose curve at least 0.9, where 1 is the maximum); details: HepG2 Attagene TRANS M06 internal marker reporter
Method in brief: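 HepG2 cells transiently transfected with multiplexed GAL4-UAS reporter transcription units; after 24 h compound exposure, reporter mRNA measured by RT-PCR, FAM-labelled primer extension, HpaI digestion and capillary electrophoresis. Gain-of-signal fitted versus DMSO baseline; background control readout.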

[6] = ATG_M_32_TRANS: Attagene TRANS-FACTORIAL HepG2 Assay for M32 Transcription Factor (Internal Marker) (AID 2282984; active means hit-call score of the fitted dose curve at least 0.9, where 1 is the maximum); details: HepG2 Attagene TRANS M32 internal marker reporter
Method in brief: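 Human hepatoma HepG2, transient MRTU transfection, 24 h treatment. RNA → RT-PCR → fluorescent primer extension → HpaI digest (2 h, 37 C) → CE. Positive-direction fit vs DMSO.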

[7] = target: Transcriptional activator Myb (Homo sapiens) (UniProt P10242); assay: ATG_Myb_CIS: Attagene CIS-FACTORIAL HepG2 Assay for human Myeloblastosis (Myb) Proto-Oncogene Transcription Factor (AID 2282986); details: HepG2 Attagene CIS-FACTORIAL Myb reporter transcription; actives raise or lower the signal
Method in brief: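 Transiently transfected HepG2 cells carrying a multiplexed cis-promoter reporter set report endogenous Myb activity after 24 h compound exposure. Reporter mRNA is read by RT-PCR with capillary electrophoresis of fluorescent products, fitted bidirectionally against DMSO.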

[8] = target: Nuclear respiratory factor 1 (Homo sapiens) (UniProt Q16656); assay: ATG_NRF1_CIS: Attagene CIS-FACTORIAL HepG2 Assay for human Nuclear Respiratory Factor 1 (NRF1) Orphan Gene (AID 2282987); details: HepG2 NRF1 cis-element reporter, Attagene multiplex; actives raise or lower the signal
Method in brief: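 HepG2 cells transiently transfected with multiple cis-regulated reporter units, exposed 24 h. Reporter mRNAs measured by RT-PCR, fluorescent labelling, HpaI digestion and capillary electrophoresis; bidirectional fitting against DMSO.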

[9] = ATG_NFI_CIS: Attagene CIS-FACTORIAL HepG2 Assay for human Nuclear Factor I (NFI) (AID 2282989); details: HepG2 cis-regulatory reporter, NFI response element transcription; actives raise or lower the signal
Method in brief: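 Transfected HepG2 liver cells, exposed 24 h, supplied total RNA for oligo(dT) reverse transcription and reporter-specific PCR. Labelled, HpaI-cut fragments were sized by capillary electrophoresis; DMSO set the baseline for bidirectional fitting.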

[10] = target: Myc proto-oncogene protein (Homo sapiens) (UniProt P01106); assay: ATG_Myc_CIS: Attagene CIS-FACTORIAL HepG2 Assay for human Myelocytomatosis (Myc) Proto-Oncogene Transcription Factor (AID 2282990); details: HepG2, Attagene cis-reporter transcription factor activity; actives raise or lower the signal
Method in brief: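 DMSO-normalised, bidirectionally fitted reporter mRNA signal. HepG2 cells transfected with cis reporter constructs, treated 24 h; transcripts detected by RT-PCR, 6-FAM primer extension and CE.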

[11] = ATG_NF_kB_CIS: Attagene CIS-FACTORIAL HepG2 Assay for human Nuclear Factor Kappa B (NF-kB) (AID 2282991); details: HepG2 Attagene cis-factorial NF-kB reporter mRNA; actives raise or lower the signal
Method in brief: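 HepG2 cells transfected with cis-promoter-driven reporter units, so endogenous transcription factor activity is measured. Reporter mRNA quantified 24 h after dosing by RT-PCR and capillary electrophoresis, with bidirectional fitting against DMSO.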

[12] = ATG_NRF2_ARE_CIS: Attagene CIS-FACTORIAL HepG2 Assay for human Nuclear Factor Erythroid 2 Related Factor 2 (NFR2) response to Antioxidant Response Elements (ARE) (AID 2282992); details: HepG2 Attagene ARE/NRF2 reporter, transcription factor activity; actives raise or lower the signal;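 on AC50: reporter mRNA level measured by RT-PCR and capillary electrophoresis fluorescence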
Method in brief: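 HepG2 cells transiently transfected with multiplexed cis-element reporter constructs, 24 h after chemical dosing; reporter mRNA quantified by RT-PCR, fluorescent primer extension, HpaI digestion and capillary electrophoresis. Bidirectional fit relative to DMSO.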

[13] = ATG_Oct_MLP_CIS: Attagene CIS-FACTORIAL HepG2 Assay for human Octamer-Binding Transcription Factor (Oct) (AID 2282993); details: HepG2 Attagene cis-factorial Oct reporter, mRNA; actives raise or lower the signal
Method in brief: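 Using HepG2 cells bearing transfected cis-reporter constructs, mRNA induction was read after 24 h by fluorescent RT-PCR and capillary electrophoresis, with DMSO defining baseline for gain- or loss-of-signal fits.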

[14] = target: Cellular tumor antigen p53 (Homo sapiens) (UniProt P04637); assay: ATG_p53_CIS: Attagene CIS-FACTORIAL HepG2 Assay for human p53 Transcription Factor (AID 2282994); details: HepG2 p53 cis-element reporter, Attagene mRNA; actives raise or lower the signal
Method in brief: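 HepG2 cells transiently transfected with cis-regulated multiple reporter transcription units, dosed 24 h. Reporter mRNA measured by RT-PCR, 6-FAM primer extension, HpaI digestion and capillary electrophoresis; bidirectional fit relative to DMSO.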

[15] = BSK_3C_TissueFactor: BioMAP Diversity Plus: 3C Assay for Tissue Factor Biomarker Activity (AID 2282997); details: BioMAP 3C HUVEC, tissue factor biomarker readout; actives raise or lower the signal
Method in brief: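 Primary human umbilical vein endothelial cells in the 3C system were exposed to test chemical for 24 h, then Tissue Factor measured by ELISA. Activity was fitted bidirectionally against DMSO as negative control and baseline.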

[16] = BSK_3C_uPAR: BioMAP Diversity Plus: 3C Assay for Urokinase-type plasminogen activator receptor (uPAR) Biomarker Activity (AID 2282998); details: BioMAP 3C HUVEC, uPAR biomarker ELISA; actives raise or lower the signal
Method in brief: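 In this endothelial cell-based assay, human umbilical vein primary cells were treated with chemicals and harvested at 24 h. uPAR was quantified using ELISA, with gains or losses fitted relative to DMSO controls.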

[17] = target: Estrogen-related receptor gamma (Homo sapiens) (UniProt P62508); assay: ATG_ERRg_TRANS: Attagene TRANS-FACTORIAL HepG2 Assay for human Estrogen-Related Receptor gamma (ERRg) (AID 2282977; active means hit-call score of the fitted dose curve at least 0.9, where 1 is the maximum;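 further: hits increase reporter signal over DMSO so potencies reflect activators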); details: HepG2 Attagene TRANS reporter, ERRg transactivation
Method in brief: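 HepG2 cells transiently transfected with multiplexed GAL4-UAS reporter units driven by chimeric NR-Gal4 proteins; 24 h exposure. Reporter mRNA quantified by RT-PCR, fluorescent labelling, HpaI digestion and capillary electrophoresis; gain of signal vs DMSO.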

[18] = target: Glucocorticoid receptor (Homo sapiens) (UniProt P04150); assay: ATG_GR_TRANS: Attagene TRANS-FACTORIAL HepG2 Assay for human Glucocorticoid Receptor (GR) (AID 2282978; active means hit-call score of the fitted dose curve at least 0.9, where 1 is the maximum;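 further: activators score as hits since higher reporter transcript over DMSO is fitted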); details: HepG2 Attagene TRANS GR reporter, mRNA transcription
Method in brief: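 HepG2 cells transiently transfected with GAL4-UAS reporter units and exogenous GR-Gal4 chimera, dosed 24 h. Reporter mRNA by RT-PCR, FAM labeling, HpaI digest and capillary electrophoresis; gain-of-signal fit versus DMSO.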

[19] = target: Nuclear receptor subfamily 4 group A member 2 (Homo sapiens) (UniProt P43354); assay: ATG_NURR1_TRANS: Attagene TRANS-FACTORIAL HepG2 Assay for human Nuclear Receptor Related Protein 1 (NURR1) (AID 2282985; active means hit-call score of the fitted dose curve at least 0.9, where 1 is the maximum); details: HepG2 Attagene TRANS reporter, mRNA readout
Method in brief: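 After 24 h chemical dosing, total RNA from transiently transfected HepG2 cells was reverse-transcribed and reporter cDNA PCR-amplified, FAM-labelled and analysed by capillary electrophoresis. Activity fitted in positive direction, DMSO as negative control.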

Cellular tumor antigen p53 (Homo sapiens), sequence (P04637 whole entry, looked up): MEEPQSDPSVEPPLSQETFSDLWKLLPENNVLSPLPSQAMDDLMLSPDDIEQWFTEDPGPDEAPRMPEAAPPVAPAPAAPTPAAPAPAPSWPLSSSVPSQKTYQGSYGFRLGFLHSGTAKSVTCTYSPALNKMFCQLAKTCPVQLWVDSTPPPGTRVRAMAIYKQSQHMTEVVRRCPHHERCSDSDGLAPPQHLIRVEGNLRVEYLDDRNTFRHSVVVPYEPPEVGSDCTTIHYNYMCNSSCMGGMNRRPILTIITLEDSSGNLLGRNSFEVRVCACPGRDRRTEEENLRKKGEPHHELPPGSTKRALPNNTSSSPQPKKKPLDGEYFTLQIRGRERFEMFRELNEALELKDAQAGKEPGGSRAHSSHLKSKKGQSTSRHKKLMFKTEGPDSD
Estrogen-related receptor gamma (Homo sapiens), sequence (P62508 whole entry, looked up, the tested form may be a part): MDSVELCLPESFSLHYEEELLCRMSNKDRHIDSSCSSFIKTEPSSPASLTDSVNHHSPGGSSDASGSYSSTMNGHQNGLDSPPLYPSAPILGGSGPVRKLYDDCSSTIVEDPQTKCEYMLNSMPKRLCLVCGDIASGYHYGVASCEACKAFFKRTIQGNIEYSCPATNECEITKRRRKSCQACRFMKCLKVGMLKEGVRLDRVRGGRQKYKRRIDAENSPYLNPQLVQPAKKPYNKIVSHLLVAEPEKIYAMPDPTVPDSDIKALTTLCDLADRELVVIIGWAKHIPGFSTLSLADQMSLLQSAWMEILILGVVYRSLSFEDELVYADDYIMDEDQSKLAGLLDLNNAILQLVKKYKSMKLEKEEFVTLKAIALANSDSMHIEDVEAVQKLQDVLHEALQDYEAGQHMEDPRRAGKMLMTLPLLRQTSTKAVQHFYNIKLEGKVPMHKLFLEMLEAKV
Myc proto-oncogene protein (Homo sapiens), sequence (P01106 whole entry, looked up): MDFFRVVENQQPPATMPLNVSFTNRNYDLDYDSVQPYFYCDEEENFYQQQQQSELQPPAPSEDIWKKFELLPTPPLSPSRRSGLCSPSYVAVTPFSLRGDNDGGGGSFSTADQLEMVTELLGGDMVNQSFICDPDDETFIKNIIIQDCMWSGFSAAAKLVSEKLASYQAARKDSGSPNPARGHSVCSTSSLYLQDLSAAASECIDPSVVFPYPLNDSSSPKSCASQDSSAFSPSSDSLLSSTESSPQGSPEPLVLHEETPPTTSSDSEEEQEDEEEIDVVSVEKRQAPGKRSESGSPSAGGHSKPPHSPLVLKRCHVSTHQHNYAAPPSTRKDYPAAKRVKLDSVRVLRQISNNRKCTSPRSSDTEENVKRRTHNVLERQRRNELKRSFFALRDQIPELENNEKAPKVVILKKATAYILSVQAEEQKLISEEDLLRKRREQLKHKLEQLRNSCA
Oxysterols receptor LXR-beta (Homo sapiens), sequence (P55055 whole entry, looked up, the tested form may be a part): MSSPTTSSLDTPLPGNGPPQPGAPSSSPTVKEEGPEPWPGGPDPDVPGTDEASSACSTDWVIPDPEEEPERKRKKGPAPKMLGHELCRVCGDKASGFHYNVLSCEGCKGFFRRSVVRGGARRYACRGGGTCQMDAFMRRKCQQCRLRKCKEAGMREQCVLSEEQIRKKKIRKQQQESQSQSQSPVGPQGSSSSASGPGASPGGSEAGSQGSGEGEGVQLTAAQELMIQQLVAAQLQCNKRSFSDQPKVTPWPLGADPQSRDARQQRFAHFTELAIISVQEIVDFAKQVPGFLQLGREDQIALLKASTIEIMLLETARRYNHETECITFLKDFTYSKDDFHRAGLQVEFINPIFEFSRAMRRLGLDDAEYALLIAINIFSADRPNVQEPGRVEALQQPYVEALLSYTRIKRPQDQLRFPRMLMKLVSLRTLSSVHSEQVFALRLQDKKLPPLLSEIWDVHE
Nuclear receptor subfamily 4 group A member 2 (Homo sapiens), sequence (P43354 whole entry, looked up): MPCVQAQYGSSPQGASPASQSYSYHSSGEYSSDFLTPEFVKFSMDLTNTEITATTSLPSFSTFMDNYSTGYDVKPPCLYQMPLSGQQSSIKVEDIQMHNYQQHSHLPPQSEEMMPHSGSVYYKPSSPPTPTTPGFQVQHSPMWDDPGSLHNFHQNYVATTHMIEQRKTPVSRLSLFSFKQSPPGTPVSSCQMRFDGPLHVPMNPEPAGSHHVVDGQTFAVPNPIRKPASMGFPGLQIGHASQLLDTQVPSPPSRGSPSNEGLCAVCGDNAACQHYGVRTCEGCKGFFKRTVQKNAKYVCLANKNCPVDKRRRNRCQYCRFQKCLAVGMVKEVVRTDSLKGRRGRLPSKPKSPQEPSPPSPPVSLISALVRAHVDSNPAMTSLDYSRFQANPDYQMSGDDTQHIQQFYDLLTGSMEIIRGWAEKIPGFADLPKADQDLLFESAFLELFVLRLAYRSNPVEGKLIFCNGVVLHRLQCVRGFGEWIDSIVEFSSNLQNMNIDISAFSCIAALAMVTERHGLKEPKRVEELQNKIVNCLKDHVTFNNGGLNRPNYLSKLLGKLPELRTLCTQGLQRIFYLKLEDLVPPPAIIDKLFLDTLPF
Glucocorticoid receptor (Homo sapiens), sequence (P04150 whole entry, looked up, the tested form may be a part): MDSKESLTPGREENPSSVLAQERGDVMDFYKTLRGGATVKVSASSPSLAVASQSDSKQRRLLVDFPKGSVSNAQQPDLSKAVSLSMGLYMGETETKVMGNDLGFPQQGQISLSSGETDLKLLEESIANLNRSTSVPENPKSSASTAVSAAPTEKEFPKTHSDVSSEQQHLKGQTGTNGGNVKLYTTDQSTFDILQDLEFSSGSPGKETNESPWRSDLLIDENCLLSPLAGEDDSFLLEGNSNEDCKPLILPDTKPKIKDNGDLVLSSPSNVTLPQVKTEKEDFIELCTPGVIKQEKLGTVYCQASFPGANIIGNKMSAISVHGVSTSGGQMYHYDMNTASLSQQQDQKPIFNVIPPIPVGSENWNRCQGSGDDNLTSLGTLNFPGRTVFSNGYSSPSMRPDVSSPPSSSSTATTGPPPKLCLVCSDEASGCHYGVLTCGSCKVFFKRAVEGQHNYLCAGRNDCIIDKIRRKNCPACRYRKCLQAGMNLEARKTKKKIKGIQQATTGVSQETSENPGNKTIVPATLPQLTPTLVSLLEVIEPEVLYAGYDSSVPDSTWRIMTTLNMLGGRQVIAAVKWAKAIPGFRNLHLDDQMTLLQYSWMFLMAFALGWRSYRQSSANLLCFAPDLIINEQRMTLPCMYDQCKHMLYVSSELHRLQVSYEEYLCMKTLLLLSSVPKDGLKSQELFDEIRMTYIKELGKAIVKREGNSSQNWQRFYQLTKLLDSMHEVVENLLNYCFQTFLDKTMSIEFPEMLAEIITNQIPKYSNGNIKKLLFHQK
Transcriptional activator Myb (Homo sapiens), sequence (P10242 whole entry, looked up): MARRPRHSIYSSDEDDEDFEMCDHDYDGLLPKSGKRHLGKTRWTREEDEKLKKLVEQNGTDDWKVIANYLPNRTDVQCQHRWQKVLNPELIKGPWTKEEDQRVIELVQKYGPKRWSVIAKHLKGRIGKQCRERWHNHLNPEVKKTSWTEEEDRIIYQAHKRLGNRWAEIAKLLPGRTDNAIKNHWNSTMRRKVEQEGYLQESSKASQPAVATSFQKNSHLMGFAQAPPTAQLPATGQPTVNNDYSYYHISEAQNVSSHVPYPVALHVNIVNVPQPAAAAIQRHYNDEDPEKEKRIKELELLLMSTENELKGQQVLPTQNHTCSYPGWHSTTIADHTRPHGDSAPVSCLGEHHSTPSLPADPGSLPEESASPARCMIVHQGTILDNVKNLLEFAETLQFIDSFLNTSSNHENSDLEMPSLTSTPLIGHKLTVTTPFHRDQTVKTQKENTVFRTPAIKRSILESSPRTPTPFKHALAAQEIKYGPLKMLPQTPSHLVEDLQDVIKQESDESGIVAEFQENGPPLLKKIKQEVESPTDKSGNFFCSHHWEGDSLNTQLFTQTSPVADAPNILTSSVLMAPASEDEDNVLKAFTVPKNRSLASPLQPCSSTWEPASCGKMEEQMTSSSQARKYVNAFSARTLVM
Nuclear respiratory factor 1 (Homo sapiens), sequence (Q16656 whole entry, looked up): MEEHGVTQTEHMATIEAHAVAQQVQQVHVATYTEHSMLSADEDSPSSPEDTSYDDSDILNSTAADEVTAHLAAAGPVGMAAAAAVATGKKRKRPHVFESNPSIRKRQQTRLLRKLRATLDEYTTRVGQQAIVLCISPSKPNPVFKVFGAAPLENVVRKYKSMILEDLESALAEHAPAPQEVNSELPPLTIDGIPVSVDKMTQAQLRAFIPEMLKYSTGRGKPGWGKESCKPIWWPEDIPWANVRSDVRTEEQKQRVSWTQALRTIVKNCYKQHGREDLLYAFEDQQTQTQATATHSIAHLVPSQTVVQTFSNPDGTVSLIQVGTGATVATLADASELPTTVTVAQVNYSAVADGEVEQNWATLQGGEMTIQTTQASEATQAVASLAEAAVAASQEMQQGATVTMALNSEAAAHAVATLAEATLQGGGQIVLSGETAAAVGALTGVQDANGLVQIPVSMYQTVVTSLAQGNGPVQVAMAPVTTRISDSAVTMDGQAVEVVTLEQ
Hepatocyte nuclear factor 4-alpha (Homo sapiens), sequence (P41235 whole entry, looked up, the tested form may be a part): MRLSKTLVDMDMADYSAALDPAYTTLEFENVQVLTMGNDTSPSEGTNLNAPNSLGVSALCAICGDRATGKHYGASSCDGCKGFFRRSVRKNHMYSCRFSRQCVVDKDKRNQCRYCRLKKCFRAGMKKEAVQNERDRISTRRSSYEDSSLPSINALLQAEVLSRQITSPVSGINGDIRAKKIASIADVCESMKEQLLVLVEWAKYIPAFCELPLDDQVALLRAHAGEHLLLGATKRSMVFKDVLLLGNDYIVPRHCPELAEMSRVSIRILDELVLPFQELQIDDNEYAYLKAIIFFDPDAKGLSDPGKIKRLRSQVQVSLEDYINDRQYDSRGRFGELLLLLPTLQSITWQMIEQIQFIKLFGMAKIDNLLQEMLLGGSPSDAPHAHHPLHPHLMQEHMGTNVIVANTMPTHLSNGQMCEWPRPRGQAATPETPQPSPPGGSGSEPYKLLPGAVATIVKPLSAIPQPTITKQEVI

SMILES: CCCOCC(=Nc1ccc(Cl)cc1C(F)(F)F)n1ccnc1
- outcome [1]: inactive
- outcome [2]: inactive
- outcome [3]: inactive
- outcome [4]: inactive
- outcome [5]: inactive
- outcome [6]: inactive
- outcome [7]: inactive
- outcome [8]: inactive
- outcome [9]: inactive
- outcome [10]: inactive
- outcome [11]: inactive
- AC50 [12]: 7 µM (active)
- outcome [13]: inactive
- outcome [14]: inactive
- AC50 [15]: 28.8 µM (active)
- AC50 [16]: 31.7 µM (active)

SMILES: CCCCN(CC)c1c([N+](=O)[O-])cc(C(F)(F)F)cc1[N+](=O)[O-]
- outcome [17]: inactive
- outcome [18]: inactive
- outcome [5]: inactive
- outcome [6]: inactive
- outcome [19]: inactive
- outcome [8]: inactive
- outcome [9]: inactive
- outcome [10]: inactive
- outcome [11]: inactive
- AC50 [12]: 6.46 µM (active)
- AC50 [13]: 12.7 µM (active)
- outcome [14]: inactive
- outcome [15]: inactive
- outcome [16]: inactive

SMILES: CC1=NNC(=O)N(/N=C/c2cccnc2)C1
- outcome [17]: inactive
- outcome [3]: inactive
- outcome [4]: inactive
- outcome [5]: inactive
- outcome [6]: inactive
- outcome [19]: inactive
- outcome [8]: inactive
- outcome [9]: inactive
- outcome [10]: inactive
- outcome [11]: inactive
- outcome [12]: inactive
- outcome [13]: inactive
- outcome [14]: inactive
- outcome [15]: inactive
- outcome [16]: inactive

SMILES: CN(C)[C@@H]1C(=O)C(C(N)=O)=C(O)[C@@]2(O)C(=O)C3=C(O)c4c(O)cccc4[C@@](C)(O)[C@H]3[C@H](O)[C@@H]12
- outcome [1]: inactive
- outcome [3]: inactive
- outcome [4]: inactive
- outcome [5]: inactive
- outcome [6]: inactive
- outcome [19]: inactive
- outcome [8]: inactive
- outcome [9]: inactive
- outcome [10]: inactive
- AC50 [12]: 20.8 µM (active)
- outcome [12]: inactive
- AC50 [13]: 13.6 µM (active)
- outcome [13]: inactive
- outcome [15]: inactive
- outcome [16]: inactive

SMILES: Nc1nc(N)nc(NC2CC2)n1
- outcome [17]: inactive
- outcome [18]: inactive
- outcome [2]: inactive
- outcome [3]: inactive
- outcome [5]: inactive
- outcome [6]: inactive
- outcome [19]: inactive
- outcome [7]: inactive
- outcome [8]: inactive
- outcome [9]: inactive
- outcome [10]: inactive
- outcome [11]: inactive
- outcome [12]: inactive
- outcome [13]: inactive
- outcome [14]: inactive
- outcome [15]: inactive
- outcome [16]: inactive

SMILES: COc1cc(OC)nc(Sc2cccc(Cl)c2C(=O)O)n1
- outcome [17]: inactive
- outcome [18]: inactive
- outcome [3]: inactive
- outcome [5]: inactive
- outcome [6]: inactive
- outcome [19]: inactive
- outcome [7]: inactive
- outcome [8]: inactive
- outcome [9]: inactive
- outcome [10]: inactive
- outcome [11]: inactive
- outcome [12]: inactive
- outcome [13]: inactive
- outcome [14]: inactive
- outcome [15]: inactive
- outcome [16]: inactive

SMILES: CCOP(=S)(OCC)OC(Cl)C(Cl)(Cl)Cl (stereo not given)
- outcome [17]: inactive
- outcome [3]: inactive
- outcome [4]: inactive
- outcome [5]: inactive
- outcome [6]: inactive
- outcome [19]: inactive
- outcome [8]: inactive
- outcome [9]: inactive
- outcome [10]: inactive
- AC50 [11]: 26.4 µM (active)
- AC50 [12]: 50 µM (active)
- AC50 [13]: 29.2 µM (active)
- outcome [15]: inactive
- outcome [16]: inactive

SMILES: CCOP(=S)(Oc1cnc(C(C)(C)C)nc1)OC(C)C (stereo not given)
- outcome [17]: inactive
- outcome [18]: inactive
- AC50 [3]: 11.1 µM (active)
- outcome [4]: inactive
- outcome [5]: inactive
- outcome [8]: inactive
- outcome [9]: inactive
- outcome [10]: inactive
- AC50 [11]: 22.4 µM (active)
- AC50 [12]: 14.1 µM (active)
- AC50 [13]: 2.06 µM (active)
- AC50 [15]: 31.9 µM (active)
- AC50 [16]: 36.2 µM (active)
